High-throughput results deposited in PubChem BioAssay by National Center for Advancing Translational Sciences (NCATS).
Rows were chosen to be rich in hits. Some 2.2% of all compounds tested hit in one or more screens of this group.
TDP43 rescue: rescues yeast growth from TDP-43 toxicity. TDP-43 expressing yeast growth rescue, BacTiter-Glo, 24 h. Potency, µM (doses to about 46.1 µM), most hits filed as activators. 1.8% of 410,000 active; also: nearly all actives have a fitted effect of over 50% in size
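Readout is BacTiter-Glo luminescence of cell growth, so inhibitors register as activators. TDP-43-expressing yeast at OD600=0.02 in galactose medium, after raffinose pregrowth to mid-log, were incubated with compound for 24 hr at 30 deg C.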
aSyn yeast inh: rescues yeast growth from alpha-synuclein toxicity. Potency, µM (titrated, usually from 46.1 µM), most hits filed as activators. Yeast expressing alpha-synuclein, growth rescue, BacTiter-Glo, 24 h. AID 652106. 0.14% of 370,000 active; also: nearly all actives have a fitted effect of over 65% in size
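Screening used galactose-induced yeast with toxic alpha-synuclein levels, exposed to compound for 24 hr at 30 deg C. Cell growth, read with BacTiter-Glo luminescence, gave the measured signal.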
FUS yeast rescue: FUS proteinopathy suppression in yeast. S. cerevisiae FUS-expressing, growth rescue, OD600, 24 h. Potency, µM (highest dose often 76.6 µM), hits mostly activators. 0.24% of 390,000 active; also: nearly all actives have a fitted effect of over 55% in size
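Yeast expressing FUS under galactose induction, OD 0.005 in 2% galactose medium; compounds in a dilution series, 24 h at 30C. Growth rescue by absorbance at 600 nm; CP55940 positive control, DMSO negative.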
Abeta rescue: A-beta toxicity reversal in yeast; yeast expressing A-beta42, growth rescue, OD600, 48 h; response scale: 0% DMSO, 100% iron-clioquinol control; Potency, µM (top dose mostly 46.1 µM), actives largely listed as activators; 0.063% of 410,000 active; AID 1347071; also: nearly all actives have a fitted effect of over 55% in size
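Yeast A-beta toxicity model in growth medium with pinned compounds, 48 h at 30 C; growth read as absorbance at 600 nm. Normalized to FeCl3/clioquinol equimolar mix (positive) and DMSO (negative).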
Mito fusion act: mitochondrial division inhibition or fusion activation. S. cerevisiae fusion-defective mutant growth rescue, CellTiterGlo 48 h. Potency, µM (titrated, usually from 46.1 µM), usual class: activators. 0.23% of 320,000 active. AID 485298; also: nearly all actives have a fitted effect of over 45% in size
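Compounds are tested for their ability to restore growth of mitochondrial fusion-defective yeast strains at non-permissive 37C in YPEG medium over 48 hours. Viability is quantified by luciferase luminescence.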
Numbers stand for hits; - = inactive; ? = inconclusive; . = no result given; ! = a repeat was not active; [ ] = dose if it differs, or a comment. Calls follow the shape of the dose curve; as a rule, active = well fitted curve in the direction sought with a large enough effect; inconclusive = small, poorly fitted or top-dose-only effect, or another doubt; inactive = no such curve, though single readings can be large; an effect the other way counts as inactive or inconclusive.

SMILES	TDP43 rescue	aSyn yeast inh	FUS yeast rescue	Abeta rescue	Mito fusion act
COc1ccc(-c2n[nH]c(C)c2-c2cnn(-c3ccccc3)c2)c(O)c1C	-	-	-	-	-
CNc1cncc(-c2c(OC)cccc2OC)n1	-	-	-	-	.
COc1ccc(C(=O)/C=C/C(=O)N(Cc2ccccc2)C(C(=O)NC2CCCCC2)c2ccncc2)c(O)c1 (stereo not drawn)	-	-	.	-	-
CCn1c(=O)cc(SCC(=O)N2CCN(c3cc(C)ccc3C)CC2)c2ccccc21	-	.	?	-	.
O=C(Nc1cc(C(F)(F)F)ccc1-n1cncn1)c1ccc(Cl)cc1	-	-	-	-	-
Cc1ccccc1NC(=O)CCCSc1nc2ccccc2s1	13µM	-	.	-	?
CC(=O)N1CCc2c(sc3c2c(=O)n(-c2ccccc2Cl)c(=O)n3Cc2cccc(C)c2)C1	35µM	.	?	-	.
Cc1ccc2c(c1)c1c(c(=O)n(Cc3ccccc3)c(=O)n1Cc1cccc(C(F)(F)F)c1)n2C	-	.	-	-	.
O=C(N/N=C/c1cccc(Oc2ccccc2)c1)c1ccncc1	12.6µM	-	-	-	-
COc1ccc(/C=C/C(=O)N2CCN(S(=O)(=O)c3ccccc3)CC2)cc1OC	-	-	-	-	-
COc1cc(NC(=O)C2CCN(c3nc4ccccc4nc3C(F)(F)F)CC2)cc(OC)c1	-	.	-	-	.
CCOc1ccc(NC(=O)c2sc3nc4c(c(-c5ccc(OC)cc5)c3c2N)C(=O)CC(C)(C)C4)cc1	-	.	-	-	.
Cc1ccc(C2=CCN(C)C(=O)N2c2ccccc2)cc1	.	.	-	.	.
S=C(Nc1ccccc1)Nc1nccs1	12.6µM	-	-	?	?
FC(F)Oc1ccc(NC(=S)NC2CCCCCCC2)cc1	-	-	-	11µM	-
COc1ccc(C(C#N)=Cc2ccccc2OC)cc1	20µM	-	-	-	.
CCOc1ccccc1C(=O)Nc1cc(Cl)ccc1O	2.8µM	-	-	-	?
C=CCc1c(C)nc2c(OC)cccc2c1Cl	-	-	-	-	-
CC(C)CN(C(=O)CSc1nnc(-c2cccs2)n1C1CC1)C1CCS(=O)(=O)C1 (stereo not drawn)	-	-	-	-	.
O=C(CN(C(=O)OCC1c2ccccc2-c2ccccc21)[C@@H](Cc1ccccc1)C(=O)O)OCc1ccc(C(=O)NCc2ccccc2)cc1	.	.	25µM	.	.
Cc1ccc(C2=CC(c3ccc(C)cc3)n3ncnc3N2)cc1 (stereo not drawn)	16µM	?	-	?	.
CC(C)c1ccc(C(=O)Nc2cc(Cl)ccc2C(=O)O)cc1	.	.	-	.	.
CCCCCN(C(=O)CCC(=O)OCC(=O)c1cccc(OC)c1)c1c(N)n(CCCC)c(=O)[nH]c1=O	-	-	?	-	-
CCOc1ccc(C(=O)c2cn(Cc3ccc(Cl)cc3)c3cc(OC)c(OC)cc3c2=O)cc1	-	.	-	-	.
COc1ccccc1N1CCN(C(=O)c2sc3nc(C)nc(N4CCN(c5ccccn5)CC4)c3c2C)CC1	-	-	-	-	28µM
SMILES	TDP43 rescue	aSyn yeast inh	FUS yeast rescue	Abeta rescue	Mito fusion act
COc1ccc(-c2noc(CCc3ccccc3)n2)cc1	18µM	-	-	-	-
O=c1ccc2c(OCCCCc3ccccc3)c3ccoc3cc2o1	.	-	.	.	5.2µM
COc1ccccc1N1CCN(C(=O)c2cc(CC(C)C)on2)CC1	-	.	-	-	.
Cc1ccc2cc3cc(C(=O)N4CCN(Cc5ccccc5)CC4)sc3nc2c1	-	-	-	-	-
COC(=O)c1ccc(NCc2c(O)ccc(O)c2Br)cc1Cl	20µM	-	.	-	.
Clc1cccc(CNc2ncnc3c2nc2n3CCCC2)c1	13µM	.	-	?	.
CC(=O)c1cc2c(cc1NC(=O)CSc1nc3ccccc3[nH]1)OCO2	.	.	.	.	-
COc1ccc(CC(=O)O/N=C(\N)c2ccc(C)cc2)cc1	7.94µM	-	-	-	-
Cc1cc(N2CCOCC2)nc(SCC(=O)OCc2ccccc2)n1	-	-	-	-	-
Nc1cc(N)nc(SCc2ccccc2)n1	-	-	-	-	-
C=CCNc1nc(-c2ccc3c(c2)OCCO3)cs1	-	-	-	-	.
O=C(NCc1cccc(Cl)c1)c1ccc2nc(N3CCOCC3)sc2c1	25µM	-	-	-	-
Cc1nnc(NC(=O)Cc2ccc(OCc3c(C)noc3C)cc2)s1	-	-	14.1µM	-	-
CC(=O)Nc1ccc(Nc2ccc3cc(S(=O)(=O)N4CCCCC4)ccc3n2)cc1	-	.	-	-	.
Cc1cc2nc(C(C)(C)C)c(Cc3ccsc3)n2c(C)c1Br	13µM	-	-	?	.
CC(C(=O)N1CCc2ccccc21)n1cnc2c1c(=O)n(C)c(=O)n2C (stereo not drawn)	-	-	-	-	-
O=C(C1CCCN(c2ncnc3c2nc2n3CCCCC2)C1)N1CCN(c2ccccc2F)CC1 (stereo not drawn)	11µM	-	-	-	-
O=S(=O)(Nc1ccccc1C(F)(F)F)c1ccc(N2CCCCS2(=O)=O)cc1	-[9.22 µM]	.	-	-	.
O=C1c2[nH]nc(-c3ccccc3O)c2C(c2ccc(F)cc2)N1Cc1ccco1 (stereo not drawn)	-	-	44.7µM	-	-
O=C(Nc1ccc(OCc2ccccc2)cc1)c1ccccc1	-	-	-	-	-
CC(=O)c1cccc(-c2ccnc3c2CC(C(=O)Nc2cccc(OC(F)(F)F)c2)O3)c1 (stereo not drawn)	35µM	-	-	?	.
Cc1ccc2cc3cc(C(=O)N4CCN(C(=O)c5ccco5)CC4)sc3nc2c1	12.6µM	-	-	-	-
Cc1ccc2nsnc2c1S(=O)(=O)N1CCN(C(=O)C2CCCO2)CC1 (stereo not drawn)	?	22.4µM	-	-	-
COc1ccccc1C1CC(c2cccs2)=Nc2ccccc2S1 (stereo not drawn)	-	-	-	-	-
CNc1cncc(-c2cccc(OC)c2F)n1	28.2µM	-	-	-	.
SMILES	TDP43 rescue	aSyn yeast inh	FUS yeast rescue	Abeta rescue	Mito fusion act
COc1ccc(-c2c(Cc3ccccc3)nc(NC(=O)c3ccccc3F)n2C)cc1	.	.	-	.	.
CCCOc1ccc(CCC(=O)O)cc1	14.1µM	-	-	-	-
Cc1ccc(S(=O)(=O)NC(=O)C2(C)CCN2C(=O)Cc2ccc(-c3ccccc3)cc2)cc1 (stereo not drawn)	-	-	28µM	-	.
Cc1cccc(COCC(Cc2ccccc2)N2CCN(C(=O)c3cccc(Cl)c3)CCC2=O)c1 (stereo not drawn)	-	?	?	-	-
CCCCn1c(N)c(N(CC(C)C)C(=O)c2ccc(Cl)c(S(=O)(=O)N3CCCC3)c2)c(=O)[nH]c1=O	-	-	32µM	-	-
COc1cc(C)c(NC(=O)COc2ccc3c(c2)OCO3)cc1C	-	-	-	-	-
